AMA1 RON2 block: qHTS for Inhibitors of AMA1-RON; Towards Development of Antimalarial Drug Lead: Primary Screen; hit rate 0.2% among 360,000; Plasmodium falciparum AMA1 (3D7) - RON2 peptide interaction; Potency, µM (series often up to 58.2 µM), without a hit: at the highest dose activity change, negative = inhibition, actives largely listed as inhibitors; AlphaScreen AMA1-biotinylated RON2 peptide binding;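 note: 0% = vehicle wells and -100% = peptide control; nearly all actives have a fitted effect of over 45% in size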
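AMA1 (3D7) with his tag at 25 nM final met compounds first, then biotinylated RON2 peptide at 25 nM; detection used donor plus acceptor beads, 10 µg/mL apiece, read by AlphaScreen after 30 min at room temperature.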
NS1 function inh: qHTS Assay for Inhibitors of Influenza NS1 Protein Function. Potency, µM (top dose mostly 46.1 µM), inactives show at the top dose activity, positive = more growth. hit rate 0.4% among 270,000; calls by dose curve; note: actives are rising curves; nearly all actives have a fitted effect of over 50% in size
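OD600 was taken as the measure of yeast growth restored by compound in an NS1-expressing S. cerevisiae strain. Cells had been washed out of glucose medium and diluted 1:100 into galactose -URA medium, pH 6.0.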
Pf growth 96h: Primary qHTS for delayed death inhibitors of the malarial parasite plastid, 96 hour incubation | P. falciparum luciferase reporter growth, 96 h | Potency, µM (series often up to 28.7 µM), inactives show top-dose activity change, negative = inhibition, hits mostly inhibitors | hit rate 6.9% among 320,000 | AID 504834, 2011; note: % is set by controls: 0 for no effect and ±100 for the full control effect
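Luminescence readout: decreased luciferase signal marks inhibited growth of reporter-expressing P. falciparum in infected red cells (2% hematocrit, 0.05% parasitemia final), exposed to compound two generations (96 h, 37 C, 5% CO2).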
HCV inhibitor: qHTS Assay for Inhibitors of Hepatitis C Virus (HCV); hit rate 3.4% among 340,000; Potency, µM (highest dose often 41.8 µM), without a hit: at the top dose activity change, negative = inhibition, hits mostly inhibitors; AID 651820, 2012; Huh7.5.1 HCVcc-Cre infection, luciferase reporter, 44 h; note: % is set by controls: 0 for no effect and ±100 for the full control effect
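A cell-based infection assay in which seeded cells (1,000 per well) receive test compound after 4 h, are inoculated with HCVcc-Cre at approximately 0.5 moi, and are incubated 44 h before luminescence detection.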
Pf growth 48h: Primary qHTS for delayed death inhibitors of the malarial parasite plastid, 48 hour incubation. P. falciparum luciferase growth in erythrocytes, 48 h. Potency, µM (top dose mostly 28.7 µM), for the others: top-dose activity change, negative = inhibition, usual class: inhibitors. hit rate 5.9% among 310,000; note: % is set by controls: 0 for no effect and ±100 for the full control effect
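Read-out is firefly luciferase luminescence from an integrated reporter in P. falciparum, so falling signal marks reduced parasite growth. Infected erythrocytes were at 2% hematocrit and 0.1% parasitemia (final) in Albumax-supplemented RPMI 1640.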
SARS PLpro yeast: qHTS of Yeast-based Assay for SARS-CoV PLP | AID 485353, 2010 | S. cerevisiae expressing SARS-CoV PLpro, growth rescue | Potency, µM (series often up to 32.9 µM), for the others: top-dose activity, positive = growth rescue, most hits filed as activators | hit rate 0.19% among 330,000; calls by dose curve; note: 0% is about no effect; nearly all actives have a fitted effect of over 55% in size
An asterisk follows results filed as active; ? = inconclusive; nt = no result shown; [ ] = another dose, or the depositor's remark. Sampled rows, rich in hits. Any-hit rate of the full collection: about 12%. Unless noted, calls come from the whole dose curve; as a rule, active = well fitted curve in the direction sought with a large enough effect; inconclusive = small, poorly fitted or top-dose-only effect, or another doubt; inactive = no such curve, though single readings can be large; an effect the other way counts as inactive or inconclusive. Potency is the fitted concentration of half-maximal effect.

SMILES | AMA1 RON2 block | NS1 function inh | Pf growth 96h | HCV inhibitor | Pf growth 48h | SARS PLpro yeast
CC(C)C[C@@H](CNC(=O)OC(C)(C)C)NC(=O)c1nc[nH]c1C(=O)N[C@@H](CC(C)C)C(=O)CNC[C@H](CC(C)C)NC(=O)c1nc[nH]c1C(=O)N[C@@H](Cc1c[nH]c2ccccc12)C(=O)OC(C)(C)C | 132% | nt | nt | 35% | nt | -14%
CC(C)(C)/C(O)=C/c1nc2cc(Cl)ccc2oc1=O | 57% | -56% | 5.9µM* | -4% | 9.3µM* | -3%
CCN(CC)CCCn1c2c(c(SCC(=O)Nc3ccc(OC(F)(F)F)cc3)nc1=O)CCC2 | 14% | nt | ? | 10µM* | ? | -6%
O=c1[nH]c(C2CCN(S(=O)(=O)Cc3ccccc3)CC2)nc2c1nnn2Cc1ccccc1 | -8% | 8% | 13% | -8% | 9.3µM* | 6%
O=C(CSCc1cnn(-c2ccccc2)c1-n1cccc1)NCc1cccs1 | -3% | -69% | 4.7µM* | -30% | nt | -15%
CCOCCCNC(=O)CCn1ccc2cc(S(=O)(=O)N3CCCC3)ccc21 | 15% | 2% | 10µM* | 11% | ? | 5%
Cc1cccc(-c2cc3nc(C)cc(=O)n3[nH]2)c1 | 1% | nt | nt | nt | nt | nt
CCCN1C(=O)c2cc(C(=O)Nc3cccc(C(C)=O)c3)ccc2C1Nc1cccc(C(C)=O)c1 (centres undefined) | 7% | -4% | ? | ? | ? | -3%
CC(NC(=O)Cc1ccc(S(=O)(=O)N2CCOCC2)s1)c1ccc(Cl)c(Cl)c1 (centres undefined) | -13% | nt | 2% | ? | ? | nt
O=C(NC(c1ccccc1)c1cc(Cl)c2cccnc2c1O)c1cccnc1 (centres undefined) | nt | 9% | 9% | -13% | 0.66µM* | 1.8µM*
COc1ccc(Nc2nc(N3CCCCC3)nc(N3CCCCC3)n2)c(OC)c1 | -7% | 18% | -8% | 13% | 14% | 2%
Cc1ccccc1CC(=O)N1CCOCC1 | 0% | 0% | 42% | 1% | 9% | -1%
CC(C)(C)NC(=O)CN(C(=O)c1csnn1)c1cccc2c1CCCC2 | 1% | nt | ? | -1% | -5% | -1%
CCCCN1CC(COCc2ccccc2)Oc2cccc(OCCN3C(=O)[C@@H]4[C@H](C3=O)C3C=C[C@H]4C3)c2S1(=O)=O (some centres undefined) | -9% | nt | nt | 10µM* | nt | nt
O=C(NCC(c1cccs1)N1CCOCC1)C1CCN(S(=O)(=O)c2c(Cl)cccc2Cl)CC1 (centres undefined) | 1% | nt | ? | ? | 13µM* | -6%
COc1ccc(OC)c(NC(=O)Cn2cc(C(=O)c3ccco3)c3ccccc32)c1 | -17% | -87% | -21% | ? | ? | 0%
O=c1c(C/C=C/c2ccccc2)c(O)ccn1CCc1c[nH]c2ccccc12 | -9% | 26% | -25% | 6% | -26% | 5%
O=c1[nH]c(C2CCN(S(=O)(=O)c3ccc(C(F)(F)F)cc3)CC2)nc2c1nnn2Cc1cccc(F)c1 | -10% | ? | ? | 4% | ? | 6%
O=C(Nc1ccccc1)C1=C[C@H](C2CCCCC2)C[C@H](OCCCCO)O1 | 13% | nt | nt | 3% | nt | nt
Cc1cc(C)cc(NC(=O)CN2C(=O)NC(Cc3c[nH]c4ccccc34)C2=O)c1 (centres undefined) | -7% | nt | nt | 9% | nt | 4%
Cc1ccc(C2CC(=O)C=C(Nc3ccc(Cl)cc3)C2)cc1 (centres undefined) | -2% | 0% | 32% | 3% | 15µM* | 2%
Cc1ccc(CS(=O)Cc2ccc(C(=O)N3CCN(C4CCCCC4)CC3)o2)cc1 (centres undefined) | 1% | 2% | -14% | -3% | 27% | -11%
COc1ccc(-c2c(C(F)(F)F)nn(C)c2NC(=O)CSCC(=O)O)cc1 | 7% | 4% | 24% | 5% | 9% | 1%
COc1cccc(NC(=O)CN(c2cccc(F)c2)S(C)(=O)=O)c1 | -2% | 5% | nt | 8.9µM* | 21% | 0%
CCc1cc2c(=O)c(-c3nc4ccccc4n3C)coc2c(CN2CCCCC2C)c1O (centres undefined) | -30% | 1% | ? | ? | ? | -1%
SMILES | AMA1 RON2 block | NS1 function inh | Pf growth 96h | HCV inhibitor | Pf growth 48h | SARS PLpro yeast
CCO[C@@H]1OC(C(=O)NCc2nc3ccccc3[nH]2)=C[C@H](c2csc3ccccc23)[C@H]1CCCO | 5% | -5% | 13µM* | -15% | ? | 0%
CCN(CC)S(=O)(=O)c1cc(NC(=O)C(C)N2CC=C(c3ccccc3)CC2)ccc1C (centres undefined) | 5%[2.32 µM] | -11% | ? | 11µM* | ? | 18%
CCN(CC)S(=O)(=O)c1cccc(NC(=O)CNc2cccc(S(=O)(=O)N3CCOCC3)c2)c1 | 1% | nt | ? | 0.56µM* | ? | 2%
NC(=O)c1sc2nc3c(c(-c4ccco4)c2c1N)CCCC3 | 0% | -3% | 47% | -27% | 19% | 1%
CC(C)COC(=O)N1CCCC1C(=O)O (centres undefined) | -2% | 11% | ? | 3.2µM* | 0% | 6%
O=c1[nH]c(C2CCN(S(=O)(=O)c3ccc4c(c3)OCCO4)CC2)nc2c1nnn2Cc1ccccc1F | -16% | ? | 13µM* | 19% | ? | -2%
COc1ccc(CCNC(=O)c2ccc(N(C)S(=O)(=O)c3ccccc3)cc2)cc1 | -3% | -9% | ? | ? | 2.1µM* | -2%
Cc1cccc[n+]1CC(=O)c1ccc(NC(=O)c2ccccc2)cc1 | -3% | -17% | 11% | 10% | 2.9µM* | -2%
COc1ccc(CN2CCN(C3CCC3)CC2CCO)c(C)c1C (centres undefined) | 2% | -10% | ? | -2% | 3% | 8%
O=S(=O)(c1ccccc1)N1N=C(c2cccs2)CC1c1cccc(O)c1 (centres undefined) | 0% | 6% | ? | 5% | -8% | nt
O=C(COc1ccc(S(=O)(=O)NC2CCCCC2)cc1)N1CCN(c2cccc(Cl)c2)CC1 | -11% | ? | nt | 7.1µM* | ? | 1%
Cc1cc(C)nc(SCC(=O)Nc2ccc(S(=O)(=O)NC(C)(C)C)cc2)n1 | 3% | 0% | 20% | 11µM* | nt | 15%[6.58 µM]

Bioassay records as filed in PubChem.
